Hits are enriched below; roughly 11% of the tested compounds scored in any of these assays.
VDR inhibitor: inhibitors of human vitamin D receptor; VDR-SRC2-3 peptide fluorescence polarization, 2 h; Potency, µM, actives largely listed as inhibitors; 400,000 tested, 0.93% active
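Fluorescence polarization assay measuring small-molecule disruption of VDR binding to the coregulator peptide SRC2-3. Compounds were pin-transferred (23 nl) into the reagent mix and incubated 2 h at room temperature before reading.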
BAZ2B block: blocks human BAZ2B. AID 504333. AlphaScreen BAZ2B-H3K14Ac peptide displacement. Potency, µM (top dose mostly 114 µM), hits mostly inhibitors. 360,000 tested, 4.4% active. Q9UIF8; further: nearly all actives have a fitted effect of over 60% in size
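Multi-concentration screen (max 110 uM) measuring displacement of acetylated histone H3 peptide from BAZ2B by AlphaScreen, using 50 nM protein, 50 nM peptide and 10 ug/mL streptavidin donor plus Ni-chelate acceptor beads.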
HP1b binding inh: HP1-beta chromodomain-methylated histone interaction inhibition; 390,000 tested, 0.56% active; AlphaScreen HP1-beta / biotin-H3K9me3 peptide binding; AID 540317; Potency, µM (highest dose often 114 µM), usual class: inhibitors; P83916; further: nearly all actives have a fitted effect of over 70% in size
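AlphaScreen: HP1-beta (50 nM) preformed 30 min with biotin-H3(1-18)K9me3 peptide (50 nM) in PBS pH 7.4, 0.01% Tween-20. Compound added for 30 min at RT, then streptavidin donor/nickel chelate acceptor beads (10 ug/mL) for 30 min.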
JMJD2A Tudor inh: inhibitors of human JMJD2A Tudor domain; Potency, µM (titrated, usually from 114 µM), usual class: inhibitors; AID 504339; AlphaScreen JMJD2A-Tudor / H3K4me3 peptide binding; 390,000 tested, 4.4% active; O75164; further: nearly all actives have a fitted effect of over 50% in size
G9a block: blocks human histone lysine methyltransferase G9a; Q96KQ7; G9a H3K9 monomethylation, AlphaScreen, 2 h; Potency, µM (titrated, usually from 102 µM), hits mostly inhibitors; 350,000 tested, 8.8% active; AID 504332; further: nearly all actives have a fitted effect of over 75% in size
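Signal arises when biotinylated H3K9 peptide, once monomethylated, bridges streptavidin donor and antibody-captured acceptor beads. Enzyme at 20 nM was preincubated 15 min with test compounds; peptide 500 nM and SAM 20 uM then reacted for 2 h.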
PLK1 PBD block: inhibitors of human PLK1 polo-box domain binding. P53350. Plk1 PBD binding of FITC phosphopeptide, fluorescence polarization. Potency, µM, hits mostly inhibitors. 360,000 tested, 2.8% active; further: series mostly up to about 57 µM; nearly all actives have a fitted effect of over 65% in size
Target sequence (P53350 whole entry, looked up, the tested form may be a part): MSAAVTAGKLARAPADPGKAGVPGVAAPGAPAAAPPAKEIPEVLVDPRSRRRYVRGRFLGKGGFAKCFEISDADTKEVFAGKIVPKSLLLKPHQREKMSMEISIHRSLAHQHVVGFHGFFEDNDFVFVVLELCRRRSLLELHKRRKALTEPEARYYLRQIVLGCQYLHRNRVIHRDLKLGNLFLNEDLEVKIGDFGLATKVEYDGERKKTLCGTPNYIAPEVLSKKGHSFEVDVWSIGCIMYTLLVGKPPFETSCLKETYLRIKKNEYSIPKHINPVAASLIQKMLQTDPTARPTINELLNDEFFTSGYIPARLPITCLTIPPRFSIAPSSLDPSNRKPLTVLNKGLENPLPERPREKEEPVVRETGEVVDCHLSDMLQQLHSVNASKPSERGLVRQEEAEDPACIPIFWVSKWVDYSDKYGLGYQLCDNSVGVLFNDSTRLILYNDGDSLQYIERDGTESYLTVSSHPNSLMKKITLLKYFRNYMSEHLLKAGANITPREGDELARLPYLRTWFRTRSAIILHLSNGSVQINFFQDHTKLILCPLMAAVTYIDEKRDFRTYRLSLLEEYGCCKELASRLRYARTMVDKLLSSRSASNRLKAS
Each line names hits and unclear results; the compound was inactive in the other large screens. The call rests on the fitted dose curve; in most records, active means well fitted curve in the direction sought with a large enough effect; inconclusive means small, poorly fitted or top-dose-only effect, or another doubt; inactive means no such curve, though single readings can be large; an effect the other way counts as inactive or inconclusive.

Cc1cccc(Nc2c(-c3ccc(N4CCOCC4)cc3)nc3ncccn23)c1	none
COc1cccc(/C=N/n2c(C3CCCCC3)n[nH]c2=S)c1OC	JMJD2A Tudor inh inconclusive, G9a block inconclusive, PLK1 PBD block inconclusive
CCOC(=O)/C(=N\Nc1ccc(Cl)cc1)Sc1nnc(-c2ccc(OC)cc2)n1C	BAZ2B block inconclusive, G9a block 10µM
CCOC(=O)c1ccc(N2C(=O)Cc3ccccc3C2=O)cc1	G9a block inconclusive
O=C(N/N=C/c1cc(Cl)cc(Cl)c1O)c1ccncc1	BAZ2B block 10µM, JMJD2A Tudor inh 22.4µM
O=c1nc2s/c(=C\c3ccco3)c(=O)n2nc1Cc1ccc(F)cc1	VDR inhibitor inconclusive, BAZ2B block 22µM, HP1b binding inh inconclusive, JMJD2A Tudor inh 56µM, G9a block inconclusive
COc1cc(/C=C/C(=O)OCC(=O)N2CC(C)OC(C)C2)ccc1OCC#N (stereo not drawn)	none (no result: VDR inhibitor, BAZ2B block, HP1b binding inh, JMJD2A Tudor inh, G9a block)
Nc1ncn(C(=S)Nc2ccccc2)n1	none (no result: BAZ2B block, G9a block)
CCN(C(=O)CSc1nc2ccccc2n1Cc1ccccc1C#N)c1ccccc1	BAZ2B block inconclusive (no result: PLK1 PBD block)
CCOC(=O)Cc1csc(NC(=O)NC2(C(F)(F)F)Oc3ccc(Cl)cc3O2)n1 (stereo not drawn)	VDR inhibitor inconclusive, JMJD2A Tudor inh inconclusive, G9a block 25.1µM, PLK1 PBD block 16.8µM
CCCN1CCC2(CC1)NC(C(=O)O)Cc1c2[nH]c2ccccc12 (stereo not drawn)	BAZ2B block inconclusive, G9a block 14µM
COc1ccc(NC(=S)N(CCC(C)C)C2CCN(C(C)C)CC2)cc1Cl	VDR inhibitor inconclusive, G9a block 5µM, PLK1 PBD block 2.1µM
CCOC1=NN(c2ccc(Cl)cc2)C(=O)/C1=C\N(C)C	G9a block 56µM
CC(CCC(C)C(C)(C)C)[C@@H]1CC[C@H]2C3C[C@H](OS(O)(=S)=S)[C@H]4C[C@H](OS(O)(=S)=S)[C@@H](OS(O)(=S)=S)C[C@]4(C)[C@H]3CC[C@]12C (stereo partly drawn) (tested in a mixture with another compound)	VDR inhibitor 22.4µM, HP1b binding inh inconclusive, JMJD2A Tudor inh 22.4µM, PLK1 PBD block 4.74µM (no result: BAZ2B block, G9a block)
CCc1ccc(NC(=O)C2CCCN2S(=O)(=O)c2ccc3c(c2)CCCC(=O)N3)cc1 (stereo not drawn)	none (no result: PLK1 PBD block)
Cc1cccc(C)c1OCC(=O)N(Cc1ccc(N(C)C)cc1)C1CCS(=O)(=O)C1 (stereo not drawn)	BAZ2B block inconclusive (no result: G9a block)
C/C(=N\N(c1ccccc1)c1ccccc1)c1ccc(N)cc1	HP1b binding inh inconclusive, JMJD2A Tudor inh 22µM (no result: BAZ2B block, G9a block)
CCCn1nnnc1NC(=O)COc1ccc(Br)cc1	BAZ2B block 79.4µM, JMJD2A Tudor inh inconclusive
COc1ccc(N2CCN(C(=O)c3ccc(NS(=O)(=O)c4ccc(F)c(F)c4)cc3)CC2)cc1	BAZ2B block 50µM, JMJD2A Tudor inh 89µM, G9a block 56µM
CNC(=S)N(CCc1c(C)[nH]c2ccccc12)Cc1cc(OC)c(OC)c(OC)c1	BAZ2B block 45µM, JMJD2A Tudor inh inconclusive, G9a block inconclusive
COc1cc(-c2nc(-c3ccccc3)c(-c3cccs3)[nH]2)cc(OC)c1O	BAZ2B block 50µM, HP1b binding inh inconclusive, JMJD2A Tudor inh 45µM
CCC(C)(C)n1nnnc1C(c1cc2cc3c(cc2[nH]c1=O)OCO3)N1CCCCC1 (stereo not drawn)	none
COc1ccc(-c2nc(-c3ccc(Br)o3)no2)cc1OC	none
COc1cccc(/C=N/N2CCN(C3c4ccccc4-c4ccccc43)CC2)c1O	JMJD2A Tudor inh inconclusive, G9a block 35µM
Nc1ccc(N=Nc2ccccc2)cc1[N+](=O)[O-]	HP1b binding inh inconclusive, JMJD2A Tudor inh inconclusive (no result: BAZ2B block, G9a block)
COc1ccc(N2CCN(CCCNC(=O)Cn3c(=O)c4cccn4c4ccccc43)CC2)cc1	BAZ2B block inconclusive, HP1b binding inh inconclusive, G9a block 40µM
CCOC(=O)C(=N/O)/C(C)=N/NC(=O)C(=O)Nc1cc(Cl)ccc1Cl	BAZ2B block 18µM, JMJD2A Tudor inh inconclusive
COc1cc(CO)ccc1OCc1nnnn1-c1ccc(C)cc1	VDR inhibitor inconclusive, PLK1 PBD block 17µM
CC(O)/C=C/c1cccc[n+]1C (stereo not drawn)	JMJD2A Tudor inh 40µM, G9a block 10µM
COc1cccc(C(c2nnnn2C(C)(C)C)N2CCN(C3CCCCC3)CC2)c1OC (stereo not drawn)	none
Cc1ccccc1NC(=S)c1ccc2ccccc2n1	BAZ2B block 10µM, G9a block 11.2µM, PLK1 PBD block 2.67µM
CCOC(=O)c1ccc(N2C(=O)C3CC=CCC3C2=O)cc1 (stereo not drawn)	none
CCN(CC)c1ccc(C2CC(=O)NC3=C2C(=O)CC(C)(C)C3)cc1 (stereo not drawn)	G9a block 50µM
COc1cccc(-c2nc(CS(=O)(=O)c3ccccc3)no2)c1	none
CCC(=O)N1CCc2cc(CNS(=O)(=O)c3c(C)cc(C)cc3C)ccc21	none (no result: PLK1 PBD block)
S=c1[nH]nc(CCc2ccccc2)n1-c1ccccc1	JMJD2A Tudor inh 11µM, G9a block 1.4µM

Screening data (PubChem)
